M1 antag = blocks human M1 muscarinic receptor; CHO-K1 hM1, Fluo-8 calcium fluorescence, ACh EC80 antagonist; inhibition, % at 3 µM; actives 1.3% (n = 360,000);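 active = percent inhibition above its own plate's cutoff, namely the mean of that plate's compound wells plus 3 SD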;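 also: peak over basal fluorescence ratio during 140 s after agonist addition; 0% = ACh EC80 plus DMSO and 100% = DMSO alone without agonist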
Target sequence (P11229 whole entry, looked up): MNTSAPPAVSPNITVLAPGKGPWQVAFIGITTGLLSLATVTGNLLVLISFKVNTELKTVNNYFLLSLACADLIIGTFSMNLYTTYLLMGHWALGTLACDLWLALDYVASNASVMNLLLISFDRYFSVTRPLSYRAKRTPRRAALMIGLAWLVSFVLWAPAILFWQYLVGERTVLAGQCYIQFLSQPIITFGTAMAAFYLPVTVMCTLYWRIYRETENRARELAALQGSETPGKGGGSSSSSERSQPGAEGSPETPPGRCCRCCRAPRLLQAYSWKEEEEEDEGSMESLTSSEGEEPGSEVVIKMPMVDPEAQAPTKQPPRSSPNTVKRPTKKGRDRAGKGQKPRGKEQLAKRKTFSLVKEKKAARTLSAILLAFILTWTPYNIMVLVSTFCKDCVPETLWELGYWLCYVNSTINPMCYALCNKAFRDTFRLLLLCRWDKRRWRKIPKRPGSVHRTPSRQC
M1 ag = activates human CHRM1 receptor. P11229. CHO-K1 hM1, Fluo-8 calcium fluorescence, agonist mode; 0% DMSO, 100% acetylcholine EC100. activation, % at 3 µM. actives 0.33% (n = 360,000). AID 588814;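 active = activation above the run's mean compound activation plus 3 SD, cut at about 16% in these data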;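 also: peak over basal fluorescence ratio within a 140 s kinetic read after compound addition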
CHO-K1 Ca PAM = M1 PAM counterscreen hit in parental CHO-K1 cells; ATP EC20, Fluo-8 calcium fluorescence; 0% at ATP EC20, 100% at ATP max; activation, % at 3 µM; actives 0.02% (n = 360,000);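 active = activation above the run cutoff, the mean activation of all test compounds plus 3 SD, cut at about 40% in these data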;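 also: peak over basal fluorescence ratio in a 140 s read after ATP addition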
CHO-K1 Ca ag = nonselective activator or artifact in parental CHO-K1 cells; Fluo-8 calcium fluorescence; scaled to maximal ATP response, vehicle zero; activation, % at 3 µM; actives 0.48% (n = 360,000); AID 602248; in the data active = activation above about 15%;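 also: untransfected CHO-K1 host cells lacking M1 receptor as counterscreen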
CHRM1 PAM = human CHRM1 positive allosteric modulation; CHO-K1 hM1, Fluo-8 calcium fluorescence, ACh EC20; 0% = ACh EC20, 100% = maximal ACh; activation, % at 3 µM; actives 0.088% (n = 360,000); AID 588819; in the data active = activation above about 19%, passing the limit was not always enough
CHO-K1 Ca antag = M1 antagonist counterscreen hit in parental CHO-K1 cells. ATP-induced calcium, Fluo-8 fluorescence. inhibition, % at 3 µM. actives 0.6% (n = 360,000). AID 602250;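 active = inhibition above a per-plate cutoff, the plate's mean sample inhibition plus 3 SD, cut at about 24% in these data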;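 also: 0% = DMSO plus EC80 ATP and 100% = DMSO alone without ATP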
The depositor's hits bear a star; · = not tested or not shown. Only some compounds are listed: those with a hit (about 2.3% of all), similar ones and a draw of the others.

SMILES | M1 antag | M1 ag | CHO-K1 Ca PAM | CHO-K1 Ca ag | CHRM1 PAM | CHO-K1 Ca antag
CCOc1ccc(NC(=O)c2ccc(CN3CCc4ccccc4C3)cc2)cc1 | 39* | -9 | -25 | 0 | -21 | 27*
COc1ccc(OC)c(/C=N/N=C2\SCC(=O)N2Cc2ccco2)c1 | 4 | -5 | 19 | 2 | -3 | -14
C=CCN1CCN(c2ccncc2S(=O)(=O)N2CCCCC2)CC1 | 31* | -7 | 5 | 0 | -18 | 4
CCOC(=O)N1CCN(S(=O)(=O)c2cccc3ccc(C)nc23)CC1 | 9 | -2 | 11 | 5 | -6 | -1
O=C(O)[C@H](Cc1ccccc1)NC(=O)N1CCN(c2ccc(F)cc2)CC1 | 1 | -2 | 10 | 2 | 3 | -5
CN(C)CCCNC(=O)N1c2ccccc2Sc2ccccc21 | 100* | -11 | 12 | 0 | -28 | -8
CCOC(=O)C1CCCN(CC(=O)Nc2c(F)c(F)c(F)c(F)c2F)C1 (stereo not given) | -3 | 10 | 8 | 0 | 1 | -2
COc1ccc(CNc2ncnc3c2[nH]c2cc(OC)c(OC)cc23)cc1 | 20 | -3 | -26 | 3 | -10 | 14
O=C(NCc1ccc2c(c1)OCO2)c1ccc2c(c1)N(Cc1c(F)cccc1Cl)C(=O)CS2 | 40* | -12 | 4 | 0 | -26 | 4
CCOC(=O)N1CCN(C(=S)Nc2cccc(C)c2C)CC1 | -9 | 19* | 7 | 0 | 1 | 5
Cc1cccc(C(=O)Oc2ccc(/C=N/NC(=O)c3ccc(O)cc3)cc2)c1 | 41* | 0 | -16 | 6 | -12 | 11
O=C(COC(=O)c1cc(=O)[nH]c(=O)[nH]1)Nc1ccccc1F | -14 | -2 | -11 | 0 | 11 | 1
COc1ccc(OC)c(C(=O)c2ccc(C(=O)Nc3ccc4ccccc4c3)cc2)c1 | -3 | -3 | -16 | 0 | -5 | 27*
Cc1ccc(C(C)C)c2c1C(c1ccc3c(c1)OCO3)CC(=O)O2 (stereo not given) | -1 | 21* | 15 | 9 | -1 | -11
COc1ccc(S(=O)(=O)Nc2ccccc2C(=O)NCc2ccco2)cc1 | -7 | -3 | 15 | 1 | 6 | -2
Cn1cc(CCCC(=O)NCc2ccc(F)cc2)c2ccccc21 | -6 | -5 | 7 | 1 | 3 | -13
Cc1ccc(C(=O)NCCN2CCC(n3c(=O)[nH]c4ccccc43)CC2)cc1C | · | · | -9 | 0 | · | 15
CCC(=O)N1CCc2cc(S(=O)(=O)CCC(=O)Nc3cccc(F)c3)ccc21 | -25 | -3 | 10 | 0 | 3 | -5
O=C1OC(c2ccccc2)=N/C1=C/c1cccc(OC(=O)c2cccs2)c1 | -15 | -2 | 7 | 2 | 2 | 43*
CCOC(=O)Nc1ccc2c(c1)N(C(=O)C(C)N1CCCC1)c1ccccc1CC2 (stereo not given) | 91* | -12 | 4 | 0 | -35 | -6
CN1CCN(c2ccc(C(=O)NC3CCCCC3)cc2[N+](=O)[O-])CC1 | -4 | -6 | 10 | 0 | 6 | -14
CCN(CC)S(=O)(=O)c1ccc(C(=O)Nc2ccc(Cc3ccncc3)cc2)cc1 | 26 | 0 | -21 | 15* | -14 | 16
Cc1cccc(CNC(=O)CCc2nnc(C3CCCCC3)o2)c1 | 2 | -4 | 5 | 3 | 8 | -8
Cc1cc(C(=O)NCCCN2CCN(C3CCCCC3)CC2)n(-c2ccccc2)n1 | 7 | 36* | 8 | -1 | 0 | 13
CCCNC(=O)Nc1ccc(NC(C)=O)cc1 | -3 | -7 | -11 | 0 | 3 | 16
SMILES | M1 antag | M1 ag | CHO-K1 Ca PAM | CHO-K1 Ca ag | CHRM1 PAM | CHO-K1 Ca antag
O=S(=O)(c1ccccc1)N1CCC(Oc2ccc(-n3cnnn3)cc2)CC1 | 37 | 2 | -12 | 18* | -15 | 2
CCOc1ccc(OCCSc2nc3ccccc3[nH]2)cc1 | 10 | -3 | 7 | 9 | -6 | -1
CCC(=O)c1ccc(N2CCN(C(=O)c3cccs3)CC2)c(F)c1 | -12 | -1 | -10 | 3 | 6 | 26*
CC(=O)Nc1ccc(Nc2c3c4c(cccc4n(C)c2=O)C(=O)c2ccccc2-3)cc1 | 0 | -4 | 18 | 2 | 2 | -6
NC(=O)c1cc[n+](Cc2ccccc2Cl)cc1 | -26 | -5 | 1 | 0 | 11 | -8
C=CC[n+]1ccc(/C=C2\C=Cc3cc(C)ccc3N2CC)c2ccccc21 | 44* | -3 | -22 | 7 | -13 | 49*
CC(=O)c1ccc(NC(=O)C(=O)c2cn(CC(=O)N3CCCCC3)c3ccccc23)cc1 | -3 | -3 | 1 | 0 | 6 | 4
COC(=O)CCCCC(=O)OC | -16 | 5 | 11 | 0 | 18 | -13
CC(C)CN1C(=O)c2ccc(C(=O)Nc3ccccn3)cc2C1=O | -3 | -1 | -7 | 0 | 6 | 10
CC1CN(C(=O)COc2ccc3c(-c4ccccc4)cc(=O)oc3c2)CC(C)O1 (stereo not given) | 29* | -2 | -11 | 1 | -14 | -10
COc1ccccc1N(C)S(=O)(=O)c1ccc(C(=O)N(C)Cc2ccc(OC(F)F)cc2)cc1 | 27* | 0 | -20 | 10 | -14 | 13
COc1ccc(N2CCN(C(=O)c3ccc(C)c(Cl)c3)CC2)cc1 | 4 | -4 | -3 | 0 | 7 | 29*
COc1ccc(NC(=O)/C(C#N)=C\c2ccc(N3CCOCC3)o2)cc1 | 31* | 69* | -20 | 54* | -36 | 35*
CC(=O)N1CCSc2ccc(S(=O)(=O)Nc3ccc(C)cc3)cc21 | 2 | 0 | 10 | 9 | -5 | -16
COC(=O)C1CCN(Cc2ccc(C)cc2)CC1 | -17 | -6 | 0 | -1 | 10 | 4
COC(=O)c1ncccc1SC | 4 | -5 | 14 | 0 | 1 | -11
COc1ccc(OCC(=O)NC(=S)Nc2ccc3c4c(cccc24)CC3)cc1 | 8 | -1 | 14 | 22* | -1 | 13
Cc1ccc(-c2[nH]ncc2/C=N/n2c(COc3ccccc3)nc3ccccc3c2=O)cc1 | 29* | -7 | -12 | 5 | -15 | 19
Cc1ccccc1S(=O)(=O)Cc1ccc(C(=O)N2CCN(c3cccc(C)c3C)CC2)o1 | 25 | 3 | 4 | 7 | -6 | 26*
